Measured values taken from PubChem BioAssay (NCATS).
Results filed as inconclusive are left out. Where a call stands in place of a potency, no number is given. Activity calls are given as the source filed them. Calls follow the shape of the dose curve; as a rule, active = well fitted inhibition curve with a large enough effect; inconclusive = small, poorly fitted or top-dose-only effect; inactive = flat fitted curve, though single readings scatter.

Assay: P-glycoprotein substrates identified in KB-8-5-11 adenocarcinoma cell line, qHTS therapeutic library screen (AID 1346987); also: nearly all actives have a fitted effect of over 65% in size
Settings: KB-8-5-11 (P-gp overexpressing) viability, CellTiter-Glo, 72 h; series mostly up to 44.5 µM
Summary of the method: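 Compounds are pinned in dose-response onto KB-8-5-11 cells (500 cells/well, colchicine-free medium) and left 72 h at 37 degree C. CellTiter-Glo luminescence then yields AC50 values.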
Potency is read from the fitted curve at half-maximal effect.

| Compound | Potency |
| --- | --- |
| CCn1c(=O)c(-c2ccc(-c3cncs3)cc2Cl)cc2cnc(Nc3ccc(N4CCN(C)CC4)cc3)nc21 | 18.4 µM (active) |
| N#Cc1cc(C2=Nc3ccc(Br)cc3NC(=O)C2)ccn1 | inactive |
| CC(C)(C)[C@H](NC(=O)c1ccc(N)c(Cl)c1)C(=O)N1CCC[C@H]1C(=O)N[C@H](C#N)CC(=O)O | inactive |
| CN(C)CC1CCn2c(c(C3=C(c4cn(C)c5ccccc45)C(=O)NC3=O)c3ccccc32)C1 (stereo not drawn) | 16.4 µM (active) |
| O=C1c2ccc(Nc3ccc(F)cc3F)cc2CCc2ccc(OCC(O)CO)cc21 (stereo not drawn) | 14.6 µM (active) |
| NCCCNCCCCNC(=O)C(O)NC(=O)CCCCCCN=C(N)N (stereo not drawn) | inactive |
| C=C[C@@]12COC(=O)C(=C)[C@@H]1[C@@H](O)[C@H](C(=C)C(=O)OC)[C@@H](O)C2 | inactive |
| OC1(CN2CCC(COc3noc4cccc(O[C@@H]5CCOC5)c34)CC2)CCOCC1 | inactive |
| Cc1ccc(C)c(NC(=O)[C@@H]2CCCN2S(=O)(=O)c2cccc3cccnc23)c1 | inactive |
| O=C(O)c1cc2ccccc2c(Cc2c(O)c(C(=O)O)cc3ccccc23)c1O | inactive |
| COc1ccccc1C(=O)Nc1cc2c(cc1N1CCCC1)n(C)c(=O)n2C | 18.4 µM (active) |
| c1cnc2cc3c(cc2n1)[C@@H]1CNC[C@H]3C1 | inactive |
| COc1ccc(CNCc2cccc3ccccc23)cc1 | inactive |
| COC(=O)C1=COC(O[C@@H]2O[C@H](CO[C@@H]3O[C@H](COC(=O)/C=C\c4ccc(O)cc4)[C@@H](O)[C@H](O)[C@H]3O)[C@@H](O)[C@H](O)[C@H]2O)C2C(CO)=CCC12 (stereo partly drawn) | inactive |
| CCn1c2ccccc2c2cc(Nc3ccnc(NCCCN4CCOCC4)n3)ccc21 | 20.6 µM (active) |
| CCCn1cc2c(nc(NC(=O)Nc3ccc(OC)cc3)n3nc(-c4ccco4)nc23)n1 | inactive |
| CCOc1ccc(CCNC(=O)c2cc3sc(Cl)cc3n2C)cc1OCC | inactive |

| Compound | Potency |
| --- | --- |
| CCCCc1cc2c(=O)c(C(=O)OC)c[nH]c2cc1OCc1ccccc1 | inactive |
| C=CC(=O)Nc1cc(-n2c(=O)ccc3cnc4ccc(-c5ccc(NS(C)(=O)=O)cc5)cc4c32)ccc1C | inactive |
| CC(=O)O[C@@H]1C[C@@]23C[C@@]24CC[C@H](O[C@@H]2OC[C@H](O)[C@H](O)[C@H]2O)C(C)(C)[C@@H]4CC[C@H]3[C@]2(C)[C@@H](O)C34O[C@H](C[C@@H](C)[C@@H]3[C@@]12C)[C@@H](C(C)(C)O)O4 | inactive |
| Clc1ncoc1-c1c[nH]c2ccccc12 | inactive |
| CO[C@H]1C[C@H](O[C@H]2[C@H](C)O[C@@H](O[C@@H]3/C(C)=C/C[C@@H]4C[C@@H](C[C@]5(C=C[C@H](C)[C@@H](C6CCCCC6)O5)O4)OC(=O)[C@@H]4C=C(C)[C@@H](O)[C@H]5OC/C(=C\C=C\[C@@H]3C)[C@]54O)C[C@@H]2OC)O[C@@H](C)[C@@H]1O | 20.6 µM (active) |
| Cc1cc2c(N3CCCC3)nc(N3CCCC3)nc2n1C | inactive |
| Cc1nc2c(C(F)(F)F)cccc2nc1-c1ccc(-c2cccc(S(C)(=O)=O)c2)cc1 | inactive |
| NC(N)=NC(=O)c1cnn(-c2cccc3ncccc23)c1C1CC1 | inactive |
| C[C@H]1[C@H](/C=C/c2ccc(-c3ccccc3C#N)cn2)[C@@H]2[C@@H](C)OC(=O)[C@@H]2C[C@@H]1C | 16.4 µM (active) |
| CCOC(=O)N1c2ccc(C(F)(F)F)cc2C(N(Cc2cc(C(F)(F)F)cc(C(F)(F)F)c2)C(=O)OC)CC1CC (stereo not drawn) | inactive |
| CN(C)C(=O)COC(=O)c1cc(-c2ccc(C3CCNCC3)cc2)c2ccc(-c3ccc(C(F)(F)F)cc3)cc2c1 | 18.4 µM (active) |
| CC(=O)OC1CCC2(C)C(CCC3(C)C2CC=C2C4C(C)C(C)CCC4(C)CCC23C)C1(C)C(=O)O (stereo not drawn) | inactive |
| CSCC[C@H](NC(=O)[C@H](Cc1ccc(OS(=O)(=O)O)cc1)NC(=O)[C@@H](N)CC(=O)O)C(=O)NCC(=O)N[C@@H](Cc1c[nH]c2ccccc12)C(=O)N[C@@H](CCSC)C(=O)N[C@@H](CC(=O)O)C(=O)N[C@@H](Cc1ccccc1)C(N)=O | inactive |
| CNS(=O)(=O)c1ccccc1Nc1nc(Nc2ccc(N3CCN(C)CC3)cc2OC)ncc1Br | 2.06 µM (active) |
| O=C(Nc1ccc(CN2CCOCC2)cc1)c1ccc(-c2cccc(Cl)c2)o1 | 16.4 µM (active) |
| O=S(=O)(N[C@H]1CCCC[C@@H]1N1CCOCC1)c1ccc(Cl)cc1 | inactive |
